This is an account of results in PubChem BioAssay (NCI).

SMILES strings stand for the structures. Values joined by “and” are separate entries in the source; they are usually repeats but may differ in a detail not shown here. Identical values can stand only once. This is part of a sample that, as a whole, favours compounds with a hit. Of some 83,000 tested, about 20% had one in any assay.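 Cells were grown in 96-well plates and exposed to the test compound at a single concentration for 48 hours; results are reported as percent growth, with values below 10 considered active.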 A number with no mark means an inactive call. Active and inactive are the calls of the source.

For the first test, the system named is M14 melanoma. Put plainly: NCI-60 one-dose screen, 48 h (100 = growth as untreated, 0 = no growth, -100 = all killed). Conditions: 1 µM. The method, then: Growth inhibition of the M14 human tumor cell line is measured as a screen for anti-cancer activity. Cells are grown in 96 well plates and exposed to the test compound for 48 hours. Compounds are tested at a single concentration, which is 10^-5 M for most compounds. The reported endpoint is percent growth (GI% or GIPRCNT), where numbers from 0 - 100% represent growth inhibition, and numbers from -100% - 0 represent cell death. For example, a value of 40 represents 60% growth inhibition. A value of 0 means no net growth occurred over the course of the experiment. A value of -40 indicates 40% of cells at the beginning of the experiment died by the end of the experiment. A value of -100 means all cells are dead at the end of the experiment.
NCI-60 Human Tumor Cell Lines Screen was performed using the standard one-dose NCI protocol, which is described in more detail at https://dtp.cancer.gov/discovery_development/nci-60/default.htm.
Compounds with GIPRCNT values below 10 were considered active. Activity score was based on GIPRCNT using the following formula: […]
Score is 0 for GIPRCNT values of 100 or above, 50 for GIPRCNT values of 0, and 100 for GIPRCNT values of -100.
On to `CC/C(=C(\c1ccc(O)cc1)c1ccc(OCCNC)cc1)c1ccccc1`, for which the growth is 107%. As for `CC/C(=C(\c1ccc(O)cc1)c1ccc(OCCN(C)C(=O)COCCNC(=O)Cc2ccc3c(c2)CN([C@@H]2CCC(=O)NC2=O)C3=O)cc1)c1ccccc1`, the growth is 82.1%.

The same test, now with this note: 10 µM.
In the case of `CC/C(=C(\c1ccc(O)cc1)c1ccc(OCCNC)cc1)c1ccccc1`, the growth is -18.8% (active). Same read-out and setting: for `CC/C(=C(\c1ccc(O)cc1)c1ccc(OCCN(C)C(=O)COCCNC(=O)Cc2ccc3c(c2)CN([C@@H]2CCC(=O)NC2=O)C3=O)cc1)c1ccccc1` the value was 68.9%.

The same test, now with this note: 10 µM unless noted.
Take `COc1c(B(O)O)cccc1-c1nc2ccc3cn[nH]c3c2c2c1CCCC2`: the growth was 88.4%.

As for `COc1cc(/C=N/NC(=O)c2ccc(OCc3nc4ccc(C)cc4[nH]3)cc2)cc(OC)c1OC`, the growth is 33%. Consider `CN(C)c1nc(NCCNS(=O)(=O)c2ccc(C(=O)/C=C/c3ccc(F)cc3)cc2)nc(N2CCOCC2)n1`, for which the growth is 12.7%.

For `CCCCN1C(=O)/C(=C\C(=O)c2cc3ccccc3oc2=O)c2ccccc21`, the growth was 53.5%. On the same count and under the same terms, for `COc1ccc(C(=O)NNC(=O)CSc2nc3sc4c(c3c(=O)n2-c2ccc(Cl)cc2)CCCC4)cc1` the value was 77.4%; for `Nc1nn2c(-c3cc4cc(Br)ccc4oc3=O)ccnc2c1N=Nc1ccc(S(N)(=O)=O)cc1`, 62.2%; for `COc1ccc([C@H]2C(C(=O)c3ccc(Cl)cc3)C3(N[C@@H]2c2ccccc2)C(=O)Nc2ccccc23)cc1` (stereo not given in full), 53%. Turning to `COc1cc(CNC(=O)C[C@H](C)CCC=C(C)C)ccc1OCc1cn(-c2ccccc2Cl)nn1`, the growth is 55.9%. Turning to `CC1=C(C(=O)OCc2ccccc2)C(c2ccc(N(C)C)cc2)n2c(nc3ccccc32)N1` (stereo not given), the growth was 80.4%. Still for that read-out and setting: the same measure for `CCCCCCCCc1cccc(CC(=O)Nc2ccc(C)cc2C(=O)O)c1`: 62.9% [25 µM]; for `CN(C)c1nc(NCCNS(=O)(=O)c2ccc(C(=O)/C=C/c3ccc(Cl)cc3)cc2)nc(N2CCOCC2)n1`: -20.2% (active); for `COc1ccc(NC(=O)NN2C(=O)c3ccccc3N(C)C2c2ccc(OC)cc2)cc1` (stereo not given): 70.3%. Same read-out and setting: for `COc1ccc(N=Nc2c(N)nn3c(N)c(C#N)c(-c4ccccc4)nc23)cc1` the value was 74.2%. For `C/C(=N/O)c1ccc(NC(=O)CSc2nnc(-c3ccc4nc(-c5ccc(Cl)cc5)[nH]c4c3)o2)cc1`, the growth is 22.2%. In the case of `FC(F)(F)CN1CCN(CCn2c(C(F)(F)F)cc3c(Cl)ncnc32)CC1`, the growth is -66.7% (active).

As to `CNS(=O)(=O)N1CCc2c(Br)c3c(c(OC)c2C1CCc1ccccc1)OCO3` (stereo not given), the growth was -9.58% (active). In the case of `Nc1nnc(-c2cncc(Br)c2)c(-c2c[nH]c3ccc(Cl)cc23)n1`, the growth is 86.4%. As for `O=C1/C(=C/c2cccc3c2OCO3)Cc2c(F)cc(Br)cc21`, the growth is 98.9%. Same read-out and setting: for `Cc1cccc(/C=C/c2ccc(NC(=S)NCCCCN(C)C)cc2)c1` the value was -64.4% (active); for `CC(Nc1ncnc2ccc(-c3ccc4oc(N)nc4c3)cc12)c1ccccc1` (stereo not given), 23.7%; for `CC(C)(C)OC(=O)N1C/C(=C\c2ccc(F)cc2)C(=O)/C(=C/c2ccc(F)cc2)C1`, -71.5% (active).

As to `COC(=O)c1cc(C(=O)C(C)(C)C)n2c3ccccc3c3ccccc3c12`, the growth was 96.7%. `COC(=O)c1c(C(=O)OC)c2c3ccccc3c3ccccc3n2c1C(=O)C(C)(C)C`: the growth is 74.3%. The same measure, in the same setting: the same measure for `Cc1ccc(C(=O)Nc2cc(-c3ccncc3)cc(C(F)(F)F)c2)cc1C#Cc1cnc2cccnn12`: 8.59% (active); for `COc1cc(/C=C/C(=O)c2cnn(-c3cc(=O)[nH]c4ccc(Cl)cc34)c2C)cc(OC)c1OC`: -49% (active). On the same count and under the same terms, the same measure for `CC(=O)c1ccc2c(N)c(C(=O)Nc3ccc(C(F)(F)F)cc3)sc2n1`: 58.3%.

Turning to `CSc1ccc(OCc2nc3ccccc3n2-c2cccc(NS(C)(=O)=O)c2)cc1`, the growth was 119% and 81.6%. The same measure, in the same setting: the same measure for `CN(C(=O)CN1C(=O)/C(=C/c2ccco2)SC1=S)C1CCS(=O)(=O)C1` (stereo not given): 94.6%.

For `COc1ccc(N=Nc2c(N)nn3c(-c4ccc5c(c4)C=S=C5)ccnc23)cc1`, the growth was 58.9%.

For the compound `O=C1c2cccc3c(N4CCN(c5ccccc5)CC4)ccc(c23)C(=O)N1c1cccc(-c2nn(-c3ccccc3)cc2-c2nc3ccccc3s2)c1`, the growth is 104%.

In the case of `N#CC1=C(c2cccs2)Nc2c(c(-c3ccccc3)nn2-c2ccccc2)C12C(=O)Nc1ccccc12` (stereo not given), the growth was 14.6%.

On to `CCCn1c(NC(=O)c2cccc(C(N)=O)c2)nc2ccc(CN3CCCCC3)cc21`, for which the growth was -6.41% (active). For the compound `O=C(c1ccc(Cl)cc1)C1[C@H](c2ccccc2Cl)[C@@H](c2ccccc2)NC12C(=O)Nc1ccc(Cl)cc12` (stereo not given in full), the growth was -82.9% (active). Still for that read-out and setting: the same measure for `COc1ccc(C(=O)/C=C/c2ccc3c(c2)OCCO3)cc1S(N)(=O)=O`: 89.7%. As for `Cc1ccc(NC(=O)N/N=C/c2c[nH]c3ccccc23)c(C)c1`, the growth is 12.5%.

`N#CC1=C(c2ccco2)Nc2c(c(-c3ccccc3)nn2-c2ccccc2)C12C(=O)Nc1ccc(Br)cc12` (stereo not given): the growth was 42%.
